Screening data: PubChem, National Center for Advancing Translational Sciences (NCATS)
Cruzain inh Det – cruzain (T. cruzi) inhibition with detergent. P25779. purified cruzain, Z-FR-AMC fluorescence, 0.01% Triton. Potency, µM, without a hit: max response, negative = inhibition, most hits filed as inhibitors. 0.43% of 200,000 active. AID 1478;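 note: plate controls were neutral wells for no effect and buffer without enzyme for full effect; nearly all actives have a fitted effect of over 40% in size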
Target sequence (P25779 123-467 limits assumed): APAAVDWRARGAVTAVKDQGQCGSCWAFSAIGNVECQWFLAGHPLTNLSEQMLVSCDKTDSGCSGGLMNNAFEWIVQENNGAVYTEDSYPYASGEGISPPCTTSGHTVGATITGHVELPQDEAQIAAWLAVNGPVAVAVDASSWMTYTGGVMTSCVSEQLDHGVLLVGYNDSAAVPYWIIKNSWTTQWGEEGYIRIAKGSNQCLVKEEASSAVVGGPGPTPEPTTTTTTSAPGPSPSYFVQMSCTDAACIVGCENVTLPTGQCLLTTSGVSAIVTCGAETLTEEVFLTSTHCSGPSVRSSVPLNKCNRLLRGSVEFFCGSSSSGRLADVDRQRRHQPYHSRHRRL
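Detergent-containing arm of a paired screen for aggregation-based inhibition: 0.01% Triton X-100 present. Cruzain at 1.5 nM cleaved 2 uM Z-FR-AMC at pH 5.5 with 5 mM DTT; AMC fluorescence gain over 60 s measured activity.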
Cruzain inh noDet – cruzain (T. cruzi) inhibition without detergent; Potency, µM, for inactives: max response, negative = inhibition, actives largely listed as inhibitors; purified cruzain, Z-FR-AMC fluorescence, no detergent; 2.3% of 200,000 active;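 note: plate controls were enzyme without inhibitor for no effect and buffer without enzyme for full effect; nearly all actives have a fitted effect of over 40% in size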
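Detergent-free condition (0.00005% Triton X-100) in acetate buffer pH 5.5 with DTT. 1.5 nM enzyme and compound were pre-mixed 15 min, then 2 uM Z-FR-AMC substrate added; reaction progress from fluorescence change between first and third reads (60 s).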
* hit, by the source's call; ? = inconclusive. This is a sample that favours compounds with a hit; in the whole collection about 2.5% have one here. Calls come from the whole dose curve; as a rule, active = well fitted curve in the direction sought with a large enough effect; inconclusive = small, poorly fitted or top-dose-only effect, or another doubt; inactive = no such curve, though single readings can be large; an effect the other way counts as inactive or inconclusive. Potency is the fitted concentration of half-maximal effect.

SMILES | Cruzain inh Det | Cruzain inh noDet
COc1ccc(-c2noc(CSc3nc4ccccc4c(=O)n3-c3ccc(C)cc3)n2)cc1 | 5% | 16µM*
O=C(Nc1nc2ccc(Cl)cc2s1)c1ccc(N2CCCCC2)c([N+](=O)[O-])c1 | -3% | 5µM*
CCN(CC)c1ccc(/C=N/N=C(c2ccccc2)c2ccccc2)c(O)c1 | -5% | 25µM*
Cc1cc(O)ccc1Nc1nc2ccccc2nc1Nc1ccc(O)cc1C | -18% | 10µM*
N#CC1=C(N)Oc2c(ccc3ccccc23)C1c1cccs1 (centres undefined) | -10% | ?
Cc1cccc(NC(=O)Cn2c(=O)n(CCC(=O)N3CCc4ccccc4C3)c(=O)c3ccccc32)c1 | -5% | 7%
FC(F)(F)c1cc(NC(=S)Nc2ccc3cc4ccccc4cc3c2)cc(C(F)(F)F)c1 | 3% | ?
Cc1cc(C(=O)CSc2nnc(NCc3ccccc3)s2)c(C)n1C | -1% | -12%
O=C(Nc1ccc2c(c1)OCO2)c1ccc(N2CCCC2)c([N+](=O)[O-])c1 | -10% | 25µM*
c1ccc2[nH]c(CSc3nc4ccccc4s3)nc2c1 | ? | 16µM*
Cc1cccc2nc(Cn3c(=O)n(-c4ccc(Cl)cc4)c(=O)c4c5c(sc43)CCC5)cc(=O)n12 | -1% | 10%
COc1cc(/C=C(\C#N)c2nc3ccccc3[nH]2)c([N+](=O)[O-])cc1OCc1ccccc1 | -5% | 32µM*
COc1ccc2c(c1)NC(c1ccc(F)cc1)=NC(c1ccc(F)cc1)=N2 | -3% | ?
COc1ccc(NC(=O)c2ccc(CNc3c(NC4CCCCC4)c(=O)c3=O)cc2)c(OC)c1 | 0% | ?
CCOC(=O)c1ccc(NC(=O)Cn2nc3c4ccccc4n(Cc4cccc(F)c4)cc-3c2=O)cc1 | 0% | 1%
N#CC1=C(N)Nc2nc3ccccc3n2C1c1ccc(Cl)cc1 (centres undefined) | -1% | 32µM*
Cc1ccc(N2C(=O)N(CC(=O)C(C)(C)C)c3ccccc3S2(=O)=O)cc1C | -4% | 13%
c1cncc(CNc2cc(-c3ccc4c(c3)OCO4)ncn2)c1 | -6% | -17%
O=C(Nc1cccc2cccnc12)c1cccc2ccccc12 | 2% | -7%
Cc1cc(C)c2c(=O)cc(CSCC(=O)Nc3ccccc3Cl)[nH]c2c1 | 2% | 0%
Cc1ccc(OCC(=O)Nc2c(Cl)ccc3nsnc23)cc1C | -1% | -10%
Cc1cccc(NC(=O)CSc2nc3ccc(NC(=O)COc4ccc(Cl)cc4)cc3s2)c1 | -4% | 7.9µM*
O[C@H](C[C@@H]1CCCCN1)c1ccc2c(c1)oc1ccccc12 | 2% | 10%
COC(=O)CSc1nc(N)c2c3c(sc2n1)CCCC3 | -10% | 5%
COc1ccc(CCNC(=O)Cc2ccc(NC(=O)N3CCSc4ncccc43)cc2)cc1OC | -8% | -3%
SMILES | Cruzain inh Det | Cruzain inh noDet
N#Cc1sc2nc(-c3cccs3)cc(-c3ccccc3)c2c1N | -1% | 16µM*
CCc1ccc(-n2c(=O)c3c4c(sc3n(CC(=O)NC(C)CC)c2=O)CCCC4)cc1 (centres undefined) | -2% | -13%
Cc1ccc(O)c(C(=O)c2cnc3c(c2)CN(CCC(C)C)C(=O)N3)c1 | -2% | 10µM*
Cc1ccc(N=C2NC(=O)/C(=C/c3cccs3)S2)cc1C | -6% | ?
Cc1c(NC(=O)c2ccc(Cl)cc2)cc(C(C)C)c(O)c1S(=O)(=O)c1ccc(Cl)cc1 | 0% | 32µM*
CCOc1ccc2noc3c2c1C(=O)c1ccccc1-3 | -2% | -22%
Cc1cc(C)c(S(=O)(=O)N2CCN(c3ccc([N+](=O)[O-])c(-n4nc(C)cc4C)c3)CC2)c(C)c1 | -1% | 20µM*
CCc1cccc(NC(=O)CCn2nc(C)cc2C)c1 | -1% | 10%
COC(=O)c1cc2oc3ccccc3c2n1CC(=O)Nc1ccc(F)c(Cl)c1 | -4% | -10%
O=C(CSc1c2c(nc3ccccc13)CCC2)Nc1ccc(F)cc1 | -8% | -8%
N#CC1=C(N)n2c(s/c(=C\c3cccs3)c2=O)=C(C#N)C1c1cccs1 (centres undefined) | -24% | 25µM*
O=c1c(-c2cc(F)cc(F)c2)nc2cncnc2n1Cc1ccccc1Cl | -7% | 25µM*
O=C(Nc1ccc2nc(-c3cccs3)[nH]c2c1)c1cccs1 | 3% | 18%
Cc1ccc(-n2nnnc2C(Cl)c2nnnn2-c2ccc(C)cc2)cc1 | -1% | 5%
CCn1c(C(=O)NCc2ccccc2Br)cc2oc3ccccc3c21 | -7% | ?
CCOC(=O)c1cccc(NS(=O)(=O)c2ccc(-c3coc(C)n3)cc2)c1 | -9% | 0%
CCc1ccc(C(=O)COC(=O)C(CCSC)NC(=O)c2ccccc2)cc1 (centres undefined) | -3% | -12%
COc1ccc(OCC(=O)Nc2ccc(O)c(-c3nc4ccccc4s3)c2)cc1 | -2% | 3%
CC(=O)N1CCc2c(sc3c2c(=O)n(-c2ccccc2)c(=O)n3CC(=O)c2ccc(Cl)cc2)C1 | 0% | 0%
COc1cc(OC)cc(-n2c(=O)c3ccccc3n(CC(=O)NCCc3ccc(OC)c(OC)c3)c2=O)c1 | -1% | -6%
